Measured values from PubChem BioAssay (EPA / NIEHS).
Active and inactive are the calls of the source. The calls were made as follows: active = hit-call score of the fitted dose curve at least 0.9, where 1 is the maximum; inactive = score below 0.9.

read-out: Collagen I, COL1A1 (gene 1277); assay: BSK_hDFCGF_CollagenI: BioMAP Diversity Plus: hDFCGF Assay for Collagen I Biomarker Activity (AID 2284250); details: primary human foreskin fibroblasts
Method: BSK_hDFCGF is a cell-based, multiplexed-readout assay that uses foreskin fibroblast, a human skin primary cell, with measurements taken at 24 hours after chemical dosing in a 96-well plate.BSK_hDFCGF_CollagenI is an assay component measured in the BSK_hDFCGF assay. It measures Collagen I antibody related to regulation of gene protein expression using ELISA technology.Data from the assay component BSK_hDFCGF_CollagenI was analyzed at the endpoint, BSK_hDFCGF_CollagenI, in the positive analysis fitting direction relative to DMSO as the negative control and baseline of activity. Using a type of binding reporter, gain or loss-of-signal activity can be used to understand protein changes. To generalize the intended target to other relatable targets, this assay endpoint is annotated to the 'cell adhesion molecules' intended target family, where the subfamily is 'collagen'.
The levels of cell surface (or secreted, indicated by the prefix "s") biomarker endpoints were measured by ELISA. Overt cytotoxicity to cells in confluent adherent cultures (all systems other than the BT system) was assessed by measuring total protein levels using sulforhodamine B (SRB) staining in parallel cultures at the time of biomarker measurements, indicated as SRB endpoints. For proliferation assays for adherent cell types, individual cell types are cultured at sub-confluence and relative cell numbers quantified by SRB staining at time points optimized for each system (48 h: 3C and CASM3C systems; 72 h: BT and HDF3CGF systems; 96 h: SAg system). SRB was performed by staining cells with 0.1% SRB after fixation with 10% TCA and reading wells at 560 nm.Viability and proliferation of PBMC (T cells) was quantified by Alamar Blue reduction for the SAg and BT systems. For PBMC viability (referred to as PBMC Cytotoxicity within the assay endpoint names), cells were plated (75,000/well in a 96-well plate) and then chemical samples added for 1 h before addition of activators, SEB and TSST-1 (20 ng/mL final concentration each). Cells were incubated for 90 h. Then, Alamar Blue (20 uL/well) (Invitrogen, Cat DAL1100) was added for 6 h, and the plates were read with a fluorescence microplate reader at 546/580 nm (excitation/emission). For PBMC proliferation, cells were plated and activated as above but incubated for only 16 h prior to addition of Alamar Blue. Plates were read after 6 h.

SMILES	outcome
O=C(O)C(F)(F)C(F)(F)C(F)(F)C(F)(F)C(F)(F)C(F)(F)C(F)(F)C(F)F	inactive
C=C(C)C(=O)OCCC(F)(F)C(F)(F)C(F)(F)C(F)(F)C(F)(F)C(F)(F)C(F)(F)C(F)(F)F	inactive
OCC(F)(OC(F)(F)C(F)(OC(F)(F)C(F)(F)C(F)(F)F)C(F)(F)F)C(F)(F)F (stereo not drawn)	inactive
CCCCN(CCO)CCO	inactive
CC(C)(CO)CO	inactive
O=S(=O)(O)C(F)(F)C(F)(F)OC(F)(F)C(F)(F)F	inactive
CC(C)CCCC(C)(C)O	inactive
CCCO[Si](OCCC)(OCCC)OCCC	inactive
O=C(O)C(F)(F)OC(F)(F)C(F)(F)OC(F)(F)C(F)(F)C(F)(F)C(F)(F)F	inactive
C=C(F)C(=O)OC(C(F)(F)F)C(F)(F)F	inactive
CC(=O)c1ccc(C)cc1	inactive
CCn1cc(C(=O)O)c(=O)c2ccc(C)nc21	inactive
c1ccc(OCCOc2ccccc2)cc1	inactive
